# Screening data (PubChem)
# The list is not random: actives were taken first. Their share in the collection is about 2.7%.
# EWS-Fli block: blocks EWS/Fli oncoprotein-driven transcription. A673 NR0B1-luciferase reporter, viability-normalised. inhibition, % at 12.6 µM. 350,000 tested, 0.67% active;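 active means mean inhibition of at least 50% after viability correction, with every replicate also passing that limit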;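 further: firefly luciferase signal divided by Alamar Blue viability fluorescence both relative to DMSO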
# HIV Env fusion: blocks HIV Env-driven cell-cell fusion. 360,000 tested, 1.1% active. inhibition, % at 12.3 µM. HeLa-JRFL Env/CEM21 cell fusion, luciferase;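 active means mean replicate inhibition score of at least 50 and every replicate individually at or above 50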;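 further: 0% = plate neutral controls and 100% = maraviroc near 300 nM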
# CFTR F508del cor: CFTR F508del correction in bronchial cells | CFBE cells, YFP halide quenching; stimulated with forskolin plus potentiator P3; % fluorescence drop versus neutral controls | activity (quench increase), % at 7.58 µM | 350,000 tested, 0.36% active | AID 720511;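 active means mean added fluorescence quench of at least 8% versus neutral control, with both replicates also reaching 8%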;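 further: cells transiently co-express mutant CFTR-F508del with the halide-sensitive YFP; corrector assay measuring rescue of mutant channel to the surface after 24 h compound exposure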
# PAX8 inh HTS: lowers PAX8-driven luciferase in RMG-I cells. RMG-I TPO-luciferase reporter, SteadyGlo, 24 h. inhibition, % at 12.6 µM. 360,000 tested, 1.2% active;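 active means mean replicate inhibition at least 60% with every replicate also reaching 60%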;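 further: luciferase light reporting Pax8 driven TPO promoter activity; plate controls were median of neutral control wells for no effect and mitoxantrone controls for full effect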
# GSIS activator: GLuc luminescence reporter in INS-1E cells, primary screen for activators of glucose-dependent secretion of insulin. 370,000 tested, 0.61% active. AID 743287. INS-1E GLuc reporter insulin secretion, 2-3 h. activation, % at 16.6 µM;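 active means lowest replicate activation of at least 40%, so every replicate reaches that level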;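 further: 0% = median of neutral control wells and 100% = median of IBMX positive control wells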
# PGC1a acetyl inh: modulators of PGC1a acetylation; U2OS PGC1a acetylation, AlphaScreen anti-acetyl-lysine; with virally co-expressed GCN5 acetyltransferase; inhibition, % at 15.6 µM; 350,000 tested, 0.17% active; AID 651687;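 active means every replicate shows inhibition of at least 40%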;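 further: 0% = neutral control wells and 100% = positive control wells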
# An asterisk follows results filed as active; i = inactive; ? = inconclusive; · = not tested or not shown; [ ] = another dose, or the depositor's remark.
SMILES,EWS-Fli block,HIV Env fusion,CFTR F508del cor,PAX8 inh HTS,GSIS activator,PGC1a acetyl inh
CNC[C@@H](CC1CCCCC1)NC[C@H](CC(C)C)NCCc1cccc(C(F)(F)F)c1,49,93*,-2,113*,480*,88*
CC(C)CC#Cc1ccc([C@@H]2[C@H]3CN(C(=O)Nc4ccccc4)CCCCN3[C@H]2CO)cc1,4,·,3,74*,-10,-26
C[C@H]1C[C@H]2[C@@H]3CCC4=CC(=O)C=C[C@]4(C)[C@@]3(F)[C@@H](O)C[C@]2(C)[C@@]1(O)C(=O)CO,-5,i,10*,-23,-7,2
O=c1c2ccccc2nnn1Cc1ccccc1,0,-2,-2,24,45*,-1
Cn1c(=O)c2cc(S(=O)(=O)NCCC(=O)NCc3ccccc3Cl)ccc2n(C)c1=O,·,6,·,·,16,47*
O=C1C=CCCN1S(=O)(=O)/C=C/c1ccccc1,62*,-142[16.7 µM],-5,89*,·,59*
C[C@@H]1CN([C@@H](C)CO)C(=O)c2cccc(NC(=O)C3CC3)c2O[C@H]1CN(C)Cc1ccc(Cl)c(Cl)c1,6,18[16.7 µM],0,·,-17,-1
CCCC#Cc1ccc2c(c1)O[C@@H](CN(C)C(=O)CN(C)C)[C@H](C)CN([C@H](C)CO)S2(=O)=O,3,2[16.7 µM],1,10,11,-3
C[C@H](CO)N1C[C@H](C)[C@@H](CN(C)Cc2ccc(Cl)c(Cl)c2)OCCCC[C@H](C)Oc2ccc(NS(=O)(=O)c3ccc(F)cc3)cc2C1=O,10,78*[16.7 µM],5,105*,-13,10
CCN(CC)S(=O)(=O)c1ccc(OC(C)C)c(NC(=O)c2c3c(nc4ccccc24)CCN(Cc2ccccc2)C3)c1,8,59*,2,10,7,-1
CO[C@@H]1CN(C)C(=O)c2ccc(NC(=O)C3CCC3)cc2OC[C@H](C)N(CC2CCCCC2)C[C@@H]1C,-11,7[16.7 µM],0,-4,-3,-8
Fc1ccc(CN2CCN(c3ncnc4scc(-c5ccc(F)cc5)c34)CC2)cc1,14,15,-3,13,-26,-11
O=C(O)C1C=CC(C(=O)O)c2ccccc21 (stereo unspecified),-10,37,2,93*,·,·
Cc1ccc(NC(=O)c2ccc(S(=O)(=O)N3CCCCC3)cc2)cc1,·,-18,·,·,6,5
CCC(=O)N1[C@H](CO)[C@H]2c3ccccc3N(S(=O)(=O)c3ccc(F)cc3)C[C@H]21,-3,·,1,-4,8,5
Oc1ccc(-c2nc3c4c(ncn3n2)-c2ccccc2CC42CCCC2)cc1,·,·,·,·,190*,·
COC(=O)C[C@H]1C[C@H]2c3cc(NS(=O)(=O)c4ccccc4)ccc3O[C@H]2[C@@H](CO)O1,2,12[16.7 µM],0,-16,-2,1
Cc1ccc(S(=O)(=O)CCC(=O)Nc2cc(C)on2)cc1,1,?,-3,6,12,-3
Cc1nnc(N2CCCC(C(=O)NCc3ccccc3F)C2)c2nn(-c3ccccc3)c(C)c12 (stereo unspecified),13,20,-6,36,8,-18
Cc1c(NC(=S)NC(=O)c2sc3ccccc3c2Cl)cccc1C(=O)O,-48,-76,-3,-88,63*,·
Cc1ccc2nc(/C(C#N)=C\c3ccc([N+](=O)[O-])o3)[nH]c2c1,·,·,·,·,·,15
COc1ccccc1CCn1cnc(-c2cccc(F)c2)c1CC(C)C,20,-11,4,11,141*,·
CC(O)c1nc2ccccc2n1Cc1ccccc1 (stereo unspecified),1,-12,-1,6,15,8
O=C(CN1CCOCC1)NCC[C@H]1CC[C@H](NC(=O)Nc2ccc(F)cc2)[C@@H](CO)O1,6,2[16.7 µM],1,-11,12,4
Cc1ccc(S(=O)(=O)N(C)C[C@@H]2Oc3ccc(NC(=O)Nc4ccc5c(c4)OCO5)cc3CC(=O)N([C@@H](C)CO)C[C@H]2C)cc1,3,31[16.7 µM],-4,-7,3,-13
SMILES,EWS-Fli block,HIV Env fusion,CFTR F508del cor,PAX8 inh HTS,GSIS activator,PGC1a acetyl inh
CCC(Sc1nc(C)cc(C)n1)C(=O)Nc1nccs1 (stereo unspecified),·,1,1,9,55*,2
O=C(CCc1ccc(S(=O)(=O)NCc2ccccc2)cc1)NCc1cccnc1,-3,·,0,127*,17,8
CN(CC(=O)Nc1ccc(Cl)c(C(F)(F)F)c1)C(=O)c1ccc(S(=O)(=O)N2CCOCC2)cc1,55*,·,-6,25,-44,1
CN(C)CC(=O)N[C@H]1CC[C@H](CC(=O)NCc2ccc(Cl)cc2)O[C@H]1CO,-1,13[16.7 µM],3,3,-1,-4
CCOC(=O)N1CCC(NC(=O)C2CCN(c3nc(-c4ccc(OC)cc4)no3)CC2)CC1,·,34*,·,-15,·,-5
CO[C@@H]1CN(C)C(=O)c2ccc(NC(C)=O)cc2OC[C@H](C)N(C(=O)C2CCCCC2)C[C@H]1C,5,·,1,-5,-10,·
CC[C@@]12C(=O)N(c3cccc(C)c3)C(=O)N1[C@H](c1ccc(Br)cc1)[C@@H]1C(=O)N(C(C)(C)C)C(=O)[C@@H]12,-6,54,4,19,5,-12
Cc1noc(C)c1NC(=O)Nc1cccc2c1O[C@H](CN(C)CC1CC1)[C@H](C)CN([C@H](C)CO)C2=O,-9,-4[16.7 µM],2,·,7,2
CO[C@H]1CN(C)C(=O)c2cc(NS(=O)(=O)c3cccc(F)c3)ccc2OC[C@@H](C)NC[C@H]1C,-2,-4[16.7 µM],-1,4,21,13
CCc1ccc(-c2nc(CSCC(=O)NCc3ccco3)c(C)o2)cc1,84*,9,0,64*,-16,·
Nc1nnc(CC(=O)N/N=C/c2ccccc2OCc2ccc(F)cc2)s1,-21,13,-2,3,-18,61*
COc1ccc(S(=O)(=O)Nc2cccc3c2O[C@@H](CN(C)C(=O)Nc2ccccc2)[C@H](C)CN([C@H](C)CO)C3=O)cc1,2,-10[16.7 µM],-1,-10,8,3
CCC(=O)N1CC(=O)N2[C@H](C1)[C@H](c1ccc(-c3cccc(C(=O)N(C)C)c3)cc1)[C@@H]2CO,·,·,3,·,24,5
CCCC12C(=O)C(C)(C(c3ccccc3)=C1c1ccccc1)C1C(=O)N(c3ccc(C)cc3)C(=O)C12 (stereo unspecified),17,83*,·,31,5,·
O=C(Nc1ccc(F)cc1)Nc1ccc2c(c1)[C@H]1C[C@@H](CC(=O)N3CCOCC3)O[C@H](CO)[C@H]1O2,-4,17[16.7 µM],-3,-8,12,5
C=CCc1cccc(/C=N/NC(=O)CCC(=O)Nc2ccc(C)cc2)c1O,·,-13,·,35,225*,2
C[C@@H]1CN([C@@H](C)CO)C(=O)c2cc(NC(=O)NC3CCCCC3)ccc2O[C@H]1CN(C)Cc1ccc2c(c1)OCO2,9,0[16.7 µM],-1,10,-20,-3
Cc1cc([N+](=O)[O-])ccc1N,-4,-24,2,·,42*,·
CCOc1cccc(C2C(C(=O)c3ccco3)=C(O)C(=O)N2c2nnc(C)s2)c1 (stereo unspecified),-7,-6,3,-12,34,4
Cc1cnc(C)c(Nc2nc(C(N)Cc3ccc(C(F)(F)F)cc3)cs2)n1 (stereo unspecified),15,106*,0,9,-36,-4
